# Inconclusive results are not listed. A call without a number means that no potency is given here. Activity calls are given as the source filed them. Unless noted, calls come from the whole dose curve; as a rule, active = well fitted inhibition curve with a large enough effect; inconclusive = small, poorly fitted or top-dose-only effect; inactive = flat fitted curve, though single readings scatter.
# Tests used:
# [1] = qHTS for identification of novel therapeutic agents for treatment of microphthalmiaassociated transcription factor (MiT) renal cell carcinoma (RCC) (AID 1963991; calls by dose curve); details: CellTiter-Glo, 48 h; for z-score: stronger effect = lower value
# In short: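 UOK109/UOK124/UOK145 (TFE3 fusions, three partners); 500 cells/well; MIPE v4.0, 1912 cpds, 11 conc.; 48 h, 37 C; CellTiter-Glo, 15 min RT; lum. Norm.: DMSO 100%, empty 0%.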
# [2] = qHTS profiling for inhibitors of Plasmodium falciparum proliferation (AID 504749); note: nearly all actives have a fitted effect of over 60% in size; details: P. falciparum in erythrocytes, SYBR Green DNA, 72 h
# In short: (§1)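 SYBR Green fluorescence of parasite DNA, read after lysis and overnight dark incubation, measured growth over 72 h in erythrocyte culture at 0.3% parasitemia and 2.5% hematocrit. Data normalised to DMSO and 0.29 uM artemisinin, with plate-drift correction.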
# [3] = system: 3D7; test: as above; details: P. falciparum in erythrocytes, SYBR Green DNA, 72 h; series mostly up to 28.7 µM
# In short: as §1
# [4] = system: 7G8; test: as above; details: P. falciparum in erythrocytes, SYBR Green DNA, 72 h; series mostly up to 28.7 µM
# In short: as §1
# [5] = system: AA1029; test: as above; details: P. falciparum in erythrocytes, SYBR Green DNA, 72 h; series mostly up to 28.7 µM
# In short: as §1
# [6] = system: AS120; test: as above; details: P. falciparum in erythrocytes, SYBR Green DNA, 72 h; series mostly up to 28.7 µM
# In short: as §1
# [7] = system: ATS189; test: as above; details: P. falciparum in erythrocytes, SYBR Green DNA, 72 h; series mostly up to 28.7 µM
# In short: as §1
# [8] = system: ATS95; test: as above; details: P. falciparum in erythrocytes, SYBR Green DNA, 72 h; series mostly up to 28.7 µM
# In short: as §1
# [9] = system: C2A; test: as above; details: P. falciparum in erythrocytes, SYBR Green DNA, 72 h; series mostly up to 28.7 µM
# In short: as §1
# [10] = system: CP185; test: as above; details: P. falciparum in erythrocytes, SYBR Green DNA, 72 h; series mostly up to 28.7 µM
# In short: as §1
# [11] = TFE3-RCC UOK109 viability, measured here: UOK109 Z-AUC
# [12] = TFE3-RCC viability, measured here: UOK124 Z-AUC
# [13] = TFE3-RCC viability, measured here: UOK145 Z-AUC
# [14] = at 28.7 µM (top of the series), parasite line A
# [15] = at 28.7 µM (top of the series), parasite line B
# [16] = at 12.8 µM (top of the series), parasite line A
# [17] = at 12.8 µM (top of the series), parasite line B
# Potency is the fitted concentration of half-maximal effect.
SMILES,"z-score [1, 11]","z-score [1, 12]","z-score [1, 13]","activity, negative = inhibition [2, 14]","activity, negative = inhibition [2, 15]",Potency [3],Potency [4],Potency [5],Potency [6],Potency [7],Potency [8],Potency [9],Potency [10],"activity, negative = inhibition [2, 16]","activity, negative = inhibition [2, 17]","Potency ([1]; TFE3-RCC UOK109 viability, active = Z-AUC below -0.8 in all three lines)"
NCCS(=O)(=O)O,0.929,0.854,0.716,5.98% (inactive),-25.3% (inactive),inactive,inactive,inactive,inactive,inactive,inactive,inactive,inactive,–,–,–
CCC1(C)CC(=O)NC1=O (stereo not drawn),0.867,0.609,0.715,–,–,–,–,–,–,–,–,–,–,–,–,–
CC1(C)O[C@H]2CC(=O)OC[C@]23[C@H]2CC[C@@]4(C)[C@H](c5ccoc5)OC(=O)[C@H]5O[C@]54[C@]2(C)C(=O)C[C@@H]13,0.617,0.649,1.11,–,–,–,–,–,–,–,–,–,–,–,–,–
NC(CO)C(=O)NNCc1ccc(O)c(O)c1O (stereo not drawn),0.539,-0.122,0.506,–,–,–,–,–,–,–,–,–,–,–,–,–
CC(C)(C)C(=O)Oc1ccc(S(=O)(=O)Nc2ccccc2C(=O)NCC(=O)O)cc1,0.584,0.0353,0.435,-0.829% (inactive),7.95% (inactive),inactive,inactive,inactive,inactive,inactive,inactive,inactive,inactive,–,–,–
CS(=O)(=O)Nc1ccc([N+](=O)[O-])cc1Oc1ccccc1,1.08,0.234,0.487,–,–,inactive,inactive,inactive,inactive,inactive,inactive,inactive,inactive,15.2% (inactive),9.68% (inactive),–
Cc1ccccc1N1C(=O)c2cc(S(N)(=O)=O)c(Cl)cc2NC1C (stereo not drawn),0.956,0.478,-0.147,–,–,–,–,–,–,–,–,–,–,–,–,–
COc1ccc(C2CNC(=O)C2)cc1OC1CCCC1 (stereo not drawn),0.4,0.743,0.539,–,–,–,–,–,–,–,–,–,–,–,–,–
COC(=O)Nc1nc2ccc(C(=O)c3cccs3)cc2[nH]1,-2.2,-3.02,-1.81,-6.79% (inactive),11.2% (inactive),inactive,inactive,inactive,inactive,inactive,inactive,–,inactive,–,–,8.33 nM (active)
NS(=O)(=O)c1cc2c(cc1Cl)NCNS2(=O)=O,0.106,0.843,0.437,1.79% (inactive),14.1% (inactive),inactive,inactive,inactive,inactive,inactive,inactive,inactive,inactive,–,–,–
COc1ccccc1OCC(O)CN1CCN(CC(=O)Nc2c(C)cccc2C)CC1 (stereo not drawn),0.18,0.373,-0.0249,2.52% (inactive),-6.5% (inactive),inactive,inactive,inactive,inactive,inactive,inactive,inactive,inactive,–,–,–
O=C(c1ccc(F)cc1)C1CCN(CCn2c(=O)[nH]c3ccccc3c2=O)CC1,0.795,0.577,0.595,5.58% (inactive),9.97% (inactive),inactive,5010 nM (active),inactive,inactive,inactive,inactive,inactive,inactive,–,–,–
O=C(C1CCCCC1)N1CC(=O)N2CCc3ccccc3C2C1 (stereo not drawn),-4.91,0.786,-3.49,–,–,–,–,–,–,–,–,–,–,–,–,–
NCCCCCC(=O)O,0.855,0.487,0.828,–,–,inactive,inactive,inactive,inactive,inactive,inactive,inactive,inactive,3.43% (inactive),5.54% (inactive),–
CN1C2CCC1CC(OC(=O)C(CO)c1ccccc1)C2 (stereo not drawn),0.361,0.456,0.45,–,–,–,–,–,–,–,–,–,–,–,–,–
Cc1cn([C@H]2C=C[C@@H](CO)O2)c(=O)[nH]c1=O,0.266,0.139,0.201,2.38% (inactive),-3.42% (inactive),inactive,inactive,inactive,inactive,inactive,inactive,inactive,inactive,–,–,–
CC[N+](CC)(CC)CCOc1cccc(OCC[N+](CC)(CC)CC)c1OCC[N+](CC)(CC)CC,0.0594,0.771,-0.103,-0.0275% (inactive),10.3% (inactive),inactive,inactive,inactive,inactive,inactive,inactive,inactive,inactive,–,–,–
CCOC(=O)C(C)(C)Oc1ccc(Cl)cc1,-1.29,0.307,0.606,5.66% (inactive),12.1% (inactive),inactive,inactive,inactive,inactive,inactive,inactive,inactive,inactive,–,–,–
COc1nc(C)nc(Cl)c1NC1=NCCN1,0.168,0.306,0.251,–,–,inactive,inactive,inactive,inactive,inactive,inactive,inactive,inactive,1.48% (inactive),0.89% (inactive),–
CC(=O)OCC(CCn1cnc2cnc(N)nc21)COC(C)=O,0.583,0.498,1.13,-2.23% (inactive),0.392% (inactive),inactive,inactive,inactive,inactive,inactive,inactive,inactive,inactive,–,–,–
CCN1CCCC1CNC(=O)c1cc(S(=O)(=O)CC)c(N)cc1OC (stereo not drawn),0.976,0.754,0.815,–,–,–,–,–,–,–,–,–,–,–,–,–
